A selection: hits, their analogues and other compounds. The true share with any hit is near 19%.
TDP1 cell noCPT: qHTS for Inhibitors of human tyrosyl-DNA phosphodiesterase 1 (TDP1): qHTS in cells in absence of CPT; DT40 Tdp1-/- hTDP1 cells, no CPT, ATP luminescence, 48 h; actives 15% (n = 420,000); Potency, µM (doses to about 46.2 µM), for inactives: top-dose activity change, negative = growth inhibition, hits mostly inhibitors; further: potency means the concentration at half of the fitted maximal effect; on the % scale 0 is the no-effect control and ±100 the full control effect; nearly all actives have a fitted effect of over 55% in size
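Growth of hTDP1-complemented DT40 Tdp1-knockout cells is measured by ATP luminescence after at least 48 hr compound exposure at 37 °C, with DMSO substituting for the 20 nM CPT used in the parallel screen.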
IL1B secr inh: blocks inflammasome-driven IL-1 beta release | THP-1 LPS/ATP IL-1B secretion, AlphaLISA, 16 h; active compounds read low | activity change, % at 57.5 µM | AID 743279 | actives 4.7% (n = 360,000); in the data active means activity change below about -50%; inconclusive means mostly about -30% to -49%; further: on the % scale 0 is the no-effect control and ±100 the full control effect
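THP-1 cells pretreated 1 hr with compounds (up to 57.5 uM final), then stimulated with LPS (250 ng/mL final) plus ATP (1.25 mM final); secreted IL-1B measured by AlphaLISA after 16 hr, decreased signal indicating inhibition.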
TGFb SMAD3 inh: inhibitors of TGF-b signaling; HepG2 CAGA-GFP TGF-b/SMAD3 reporter, GFP fluorescence, 18 h; TGF-beta stimulated, 500 pg/mL final; actives 1.2% (n = 410,000); Potency, µM (doses to about 46.1 µM), inactives show top-dose activity, negative = inhibition, actives largely listed as inhibitors; further: potency means the concentration at half of the fitted maximal effect; on the % scale 0 is the no-effect control and ±100 the full control effect; nearly all actives have a fitted effect of over 65% in size
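Read-out: total well GFP (ex488/em500-530) summed from mean per-cell fluorescence. Cells: HEPG2 CAGA-GFP, 1% FBS DMEM, 18 h at 37 degrees C with 500 pg/mL final TGF-beta. Unstimulated wells served as the full-inhibition control; stimulated DMSO wells = 0%.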
HepG2 tox: kills HepG2 cells in TGF-b inhibitor counter-screen; HepG2 CAGA-GFP viability, ATP luminescence, 18 h; actives 0.76% (n = 410,000); AID 588856; Potency, µM (highest dose often 46.1 µM), for the others: at the top dose activity change, negative = cytotoxicity, hits mostly cytotoxic; further: potency means the concentration at half of the fitted maximal effect
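CellTiter-Glo luminescence gave cytotoxicity after 18 hours at 37 degrees C. The cells were HepG2 CAGA-GFP in 1% FBS DMEM, stimulated with 500 pg/mL TGF-beta after compound addition. %Activity was normalised to no-cell wells (complete cell-killing) and DMSO (no toxicity), and curves were fitted and classified.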
TDP1 block: inhibitors of human tyrosyl-DNA phosphodiesterase TDP1; AID 485290; Potency, µM (doses to about 130 µM), inactives show top-dose activity change, negative = inhibition, usual class: inhibitors; actives 0.28% (n = 350,000); recombinant TDP1, AlphaScreen DNA substrate cleavage; Q9NUW8; further: potency means the concentration at half of the fitted maximal effect; on the % scale 0 is the no-effect control and ±100 the full control effect; nearly all actives have a fitted effect of over 40% in size
Target sequence (Q9NUW8 whole entry, looked up): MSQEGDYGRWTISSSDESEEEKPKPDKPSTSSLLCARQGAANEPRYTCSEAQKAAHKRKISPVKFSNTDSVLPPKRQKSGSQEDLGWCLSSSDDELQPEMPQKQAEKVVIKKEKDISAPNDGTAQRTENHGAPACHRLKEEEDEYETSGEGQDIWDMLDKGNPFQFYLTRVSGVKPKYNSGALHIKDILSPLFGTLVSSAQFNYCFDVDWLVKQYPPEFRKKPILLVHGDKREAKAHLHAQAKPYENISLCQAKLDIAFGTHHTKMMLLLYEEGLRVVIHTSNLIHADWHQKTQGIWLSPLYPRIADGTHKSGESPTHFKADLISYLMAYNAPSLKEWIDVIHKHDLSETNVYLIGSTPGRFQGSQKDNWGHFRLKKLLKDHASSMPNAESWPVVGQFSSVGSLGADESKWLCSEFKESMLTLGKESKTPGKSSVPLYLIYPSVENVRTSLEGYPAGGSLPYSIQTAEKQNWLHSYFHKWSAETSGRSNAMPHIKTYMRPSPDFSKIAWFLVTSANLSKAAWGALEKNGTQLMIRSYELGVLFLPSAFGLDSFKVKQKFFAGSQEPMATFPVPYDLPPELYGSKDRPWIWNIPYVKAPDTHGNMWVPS
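Recombinant human Tdp1 (E. coli-expressed, 1 nM final) preincubated with compounds 15 min at room temperature, then 5'-biotin/3'-phosphotyrosine-FITC DNA substrate (15 nM final) added for 5 min. AlphaScreen beads (10 ug/ml final) added 10 min; cleavage lowers signal.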
DT40 TDP1 CPT: DT40-hTDP1 cell growth loss with CPT. Potency, µM (titrated, usually from 46.2 µM), inactives show top-dose activity change, negative = growth inhibition, actives largely listed as inhibitors. actives 12% (n = 420,000). AID 686979. chicken DT40 Tdp1-/-;hTDP1 cells + 20 nM CPT, ATP luminescence, 48 h; further: potency means the concentration at half of the fitted maximal effect; on the % scale 0 is the no-effect control and ±100 the full control effect; nearly all actives have a fitted effect of over 55% in size
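Chicken DT40 Tdp1-/- cells stably complemented with human TDP1 were seeded at 400 cells/well in medium containing 20 nM camptothecin, exposed to pin-transferred compounds, and grown at 37 °C for at least 48 hr. Viability was read as ATP luminescence.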
Active calls of the source: *; i = inactive; ? = inconclusive; / = not tested or not shown; [ ] = another dose, or the depositor's remark. Unless noted, the call rests on the fitted dose curve; in most records, active means well fitted curve in the direction sought with a large enough effect; inconclusive means small, poorly fitted or top-dose-only effect, or another doubt; inactive means no such curve, though single readings can be large; an effect the other way counts as inactive or inconclusive.

SMILES	TDP1 cell noCPT	IL1B secr inh	TGFb SMAD3 inh	HepG2 tox	TDP1 block	DT40 TDP1 CPT
CCOC(=O)c1c(C)[nH]c(C(=O)OCc2ccccc2F)c1C	?	-2	-6%	2%	10%	-3%
COCCCNC(=O)c1c(NC(=O)c2cc(=O)c3ccccc3o2)sc2c1CCCC2	5.2µM*	/	33%	8%	4%	-17%
OCc1cccc(Cl)c1Cl	/	/	/	/	9%	/
COc1ccccc1S(=O)(=O)Cc1ccc(C(=O)N2CCN(c3cccc(Cl)c3)CC2)o1	5.8µM*	14	8%	-3%	5%	6.5µM*
Cc1ccc(C(=O)c2c3ccc([N+](=O)[O-])cc3[n+]([O-])n2CCCC(N)=O)cc1	?	-7	?	-22%	3%	5.8µM*
CN(C(=O)c1cccs1)C1(C)CCS(=O)(=O)C1 (centres undefined)	26%	-3	3%	7%	2%	-15%
Cc1cc2c(cc3c(SCc4ccccc4Cl)nnc(C)n32)o1	?	/	-9%	-6%	5%	?
O=C(c1ccc(N2CCCC2=O)cc1)N1CCN(c2cccc(C(F)(F)F)c2)CC1	23µM*	?	-17%	-26%	9%	16µM*
COc1cccc(C(=O)Nc2ccccc2C(=O)OCc2cc(=O)n3nc(C4CC4)sc3n2)c1	-2%	/	0%	-1%	4%	4%
O=C(Nc1cc(F)ccc1F)c1ccc2c(c1)nnn2C1CCCC1	?	/	-23%	-24%	5%	-19%
CC(C)CO/N=C1/C[C@@H](O)[C@@H](O)[C@@H]2[C@@H]3C(=O)N(Cc4ccccc4)C(=O)[C@H]3CC[C@H]12	/	/	/	/	4%[21 µM]	/
COc1ccc(NC(=O)C(=O)NCCc2csc(-c3ccc(Cl)cc3)n2)cc1	-12%	/	6%	-8%	0%	-16%
Cc1ccc(S(=O)(=O)N(C)CC(=O)Nc2ccncc2)cc1	?	7	-7%	-4%	2%	?
Cc1cc(/C=C(\C#N)C(=O)NCc2ccco2)c(C)[nH]1	-9%	-51*	10%	6%	-8%	-9%
CN(C)S(=O)(=O)c1ccc(Cl)c(C(=O)Nc2nc3ccccc3[nH]2)c1	-23%	-7	-16%	-11%	2%	-24%
O=C(NC(=S)Nc1ccccc1N1CCN(C(=O)c2ccccc2)CC1)c1cccs1	?	9	-4%	-8%	/	?
Cc1cccc(-c2cnc3cccnn23)c1	?	-9	7%	-19%	/	?
CCOC(=O)c1c(NC(=O)CC2SC(N)=NC2=O)sc2c1CCC(C)C2 (centres undefined)	-20%	-52*	-2%	-22%	3%	5%
CCOC(=O)c1ccccc1NC(=O)Cn1c(-c2nonc2N)nc2ccccc21	0.92µM*	37	?	-14%	10%	0.82µM*
Cc1ccc(C2=Nc3ccc(Br)cc3C(c3ccncc3)=NN2)cc1	-28%	-149*	3%	4%	-5%	?
Cc1noc(C)c1CSc1nnc(-c2ccccc2F)n1CCc1ccccc1	?	0	-12%	-16%	8%	18µM*
Cc1ccc2ncc(C(=O)Nc3ccc(F)cc3F)c(=O)n2c1	-6%	/	-15%	-23%	-2%	-5%
CCC(C(=O)NCCc1ccc(SC)cc1)n1nc(C)c2sc3ccccc3c2c1=O (centres undefined)	23µM*	/	-30%	-1%	6%	?
COc1cccc(-c2nc(N3CCC(C)CC3)c3ccccc3n2)c1O	21µM*	13	?	6%	11%	18µM*
C=Cn1cc[n+](CC(=O)c2ccc(C)cc2)c1	-24%	40	-16%	-37%	5%	17%
SMILES	TDP1 cell noCPT	IL1B secr inh	TGFb SMAD3 inh	HepG2 tox	TDP1 block	DT40 TDP1 CPT
CC(OC(=O)c1ccccc1NS(=O)(=O)c1cccc(N)c1)C(=O)N(C)Cc1ccccc1 (centres undefined)	23µM*	-12	-2%	6%	2%	?
COc1ccc(C(O)Cn2ccsc2=NC(C)=O)cc1 (centres undefined)	?	26	9%	5%	9%	23µM*
O=C(NCc1ccccc1)c1cc(C2COCCN2C(=O)OCCF)on1 (centres undefined)	2%	17	-5%	-1%	/	1%
Nc1ccc2c(c1)C(=O)CCC2	-22%	-13	-1%	-13%	/	-8%
CN1CCCN(S(=O)(=O)c2ccccc2)c2nc3ccccc3nc21	-30%	-9	-7%	11%	6%[0.505 µM]	1%
O=C(COC(=O)c1ncc(Cl)c(Cl)c1Cl)Nc1ccc(Cl)cn1	-9%	4	-11%	1.4µM*	7%[0.505 µM]	-9%
Cc1onc(-c2ccccc2)c1C(=O)N1CCN(c2ccc([N+](=O)[O-])cc2)CC1	21µM*	-2	4%	-10%	/	?
Cc1ccccc1NS(=O)(=O)c1cc(C(=O)NCCC2=CCCCC2)ccc1C	?	-14	?	-16%	2%	?
OCCC1CN(Cc2cccn2-c2ccccn2)CCN1C1CCCC1 (centres undefined)	-6%	-13	-2%	-6%	3%	31%
CC(C)N(Cc1nccn1C)C(=O)c1ccc2oc(Cc3ccccc3)nc2c1	?	25	0%	5%	/	21µM*
COc1cccc(Cc2nc3ccccc3nc2SCC(=O)NCCc2ccccc2)c1	18µM*	/	?	-37%	3%	18µM*
CCc1ccccc1OCC(=O)NCC1COc2ccccc2O1 (centres undefined)	?	-12	-6%	0%	-6%	?
CCN1CCOC(CC(=O)Nc2ccc([N+](=O)[O-])cc2)C1=O (centres undefined)	?	-2	0%	20µM*	3%	15µM*
Cc1ccc(S(=O)(=O)CCC(=O)Nc2nc3c(s2)CCCC3)cc1	29µM*	28	0%	3%	6%	?
CC1=NOC(=O)/C1=C/c1ccc2c(c1)OCO2	?	-13	-12%	3%	-2%	9.2µM*
CC1CN(C(=O)c2cc(S(=O)(=O)N3CCN(c4ccccc4)CC3)ccc2Cl)CC(C)O1 (centres undefined)	2.1µM*	5	-25%	-13%	6%	3.7µM*

From PubChem BioAssay
